Granule exo inh – blocks lytic granule exocytosis | inhibition, % at 10 µM | AID 651702 | actives 0.66% (n = 360,000) | TALL-104 LAMP-1 surface exposure, flow cytometry; cells stimulated with thapsigargin and PMA;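 active means inhibition above about 55%, limit read from the data; inconclusive means no clear call, values can overlap the other calls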
ABCB6 inh 2 – human ABCB6 transporter inhibition; Q9NP58; fluorescence ratio to DMSO, % at 10 µM; K562-ABCB6 porphyrin accumulation, flow cytometry, 1 h; active compounds read low; actives 0.19% (n = 360,000);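 active means fluorescence ratio to DMSO below 75%, the collection mean minus 3 SD; inconclusive means too few cells collected in the well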;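 further: signal is porphyrin accumulated inside mitochondria; 100% equals median channel fluorescence of DMSO control wells; lower ratio means ABCB6 inhibition with less porphyrin fluorescence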
Target sequence (Q9NP58 whole entry, looked up): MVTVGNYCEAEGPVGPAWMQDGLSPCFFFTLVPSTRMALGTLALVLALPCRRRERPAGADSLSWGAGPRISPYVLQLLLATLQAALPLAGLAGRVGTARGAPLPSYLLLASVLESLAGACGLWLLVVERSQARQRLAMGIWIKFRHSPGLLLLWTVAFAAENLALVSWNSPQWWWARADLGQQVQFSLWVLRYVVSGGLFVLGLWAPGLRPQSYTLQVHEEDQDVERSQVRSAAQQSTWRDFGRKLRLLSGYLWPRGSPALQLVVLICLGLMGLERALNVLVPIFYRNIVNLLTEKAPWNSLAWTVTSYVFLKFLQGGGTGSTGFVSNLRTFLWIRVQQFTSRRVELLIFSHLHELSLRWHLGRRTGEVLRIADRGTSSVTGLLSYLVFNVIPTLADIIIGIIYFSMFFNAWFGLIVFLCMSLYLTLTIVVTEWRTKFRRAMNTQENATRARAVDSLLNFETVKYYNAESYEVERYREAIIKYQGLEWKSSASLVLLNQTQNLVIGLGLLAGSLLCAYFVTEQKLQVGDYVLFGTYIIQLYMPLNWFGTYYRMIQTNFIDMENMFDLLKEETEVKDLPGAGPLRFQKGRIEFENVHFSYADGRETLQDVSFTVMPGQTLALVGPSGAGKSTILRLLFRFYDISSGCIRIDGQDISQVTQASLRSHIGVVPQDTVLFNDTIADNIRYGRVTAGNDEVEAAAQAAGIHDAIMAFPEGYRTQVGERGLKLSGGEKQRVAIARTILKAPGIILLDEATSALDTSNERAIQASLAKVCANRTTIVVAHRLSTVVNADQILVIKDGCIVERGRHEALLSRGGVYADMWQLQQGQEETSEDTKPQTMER
Myeloid diff 2 – myeloid differentiation induction | ER-HoxA9 myeloid progenitors, lysozyme-GFP differentiation, flow cytometry | calls only at 10 µM | actives 1% (n = 360,000) | AID 624256;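 active means normalized GFP-positive differentiation at or above the plate's own cutoff, the solvent-only control mean plus 3 SD; inconclusive means no clear call, values can overlap the other calls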;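 further: cells exposed to compound for four days before flow analysis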
The depositor's hits bear a star; i = inactive; ? = inconclusive; . = not tested or not shown; + = active, no number. Hits are enriched below; roughly 1.8% of the tested compounds scored in any of these assays.

SMILES	Granule exo inh	ABCB6 inh 2	Myeloid diff 2
CN1CCCN(S(=O)(=O)c2cccc(C(F)(F)F)c2)c2nc3ccccc3nc21	-2	102	+
O=C(Nc1ccc2c(c1)OCCO2)c1cccc(Cl)c1	-10	93	i
COc1ccccc1NC(=S)NC1CCCC1	-1	92	i
CC1CCN(C(=O)CCC(=O)Nc2nnc(C3CCCCC3)s2)CC1	-1	101	i
CCOC(=O)Cc1csc(SCn2nnc3ccccc3c2=O)n1	-1	96	i
CCC(CC)CN1CCC(CN2C(=S)NC[C@@H]2CC(C)C)CC1	-3	93	i
COc1ccc(C(C#N)CC(=O)c2ccc(OC)c(OCc3ccccc3)c2)cc1OC (centres undefined)	-16	97	i
O=C(COC(=O)CC1CCCC1)Nc1ccccc1[N+](=O)[O-]	2	101	i
CC(C)(C)n1nnnc1C(c1ccccc1)N1CCN(C/C=C/c2ccccc2)CC1 (centres undefined)	-6	97	+
COc1cccc(Nc2nc(N)nc(-c3oc4ccccc4c3C)n2)c1	10	96	i
Cc1ccc(C2=CSC3=NNC4(CCCCC4)NN23)cc1	2	218	+
COC(=O)N/N=C/c1ccc([N+](=O)[O-])s1	5	109	+
O=C(Nc1ccccc1N1CCCCC1)c1ccc(-c2cccc(Cl)c2)o1	5	88	i
O=C(Nc1ccc(F)c(Cl)c1)C1Cc2c(-c3ccc4c(c3)OCO4)ccnc2O1 (centres undefined)	-6	94	i
O=C(COC(=O)/C=C/c1ccc(S(=O)(=O)N2CCc3ccccc32)cc1)NC1CCS(=O)(=O)C1 (centres undefined)	-4	95	i
COCCCn1c(SCC(=O)OC2CCCCC2)nnc1-c1ccco1	-2	95	i
COc1ccc(NC(=O)N(C2CCCCC2)C(C)c2ccco2)c(OC)c1 (centres undefined)	0	100	i
COc1ccccc1Cc1c(-c2ccco2)nc2ccc(Br)cn12	52	101	i
CC[n+]1c(/C=C/N(C)c2ccccc2)n(-c2ccccc2)c2ccc(-c3nc4ccccc4s3)cc21	64*	108	?
CCOc1ccc(CCN2C(=S)N([C@@H](Cc3ccc(O)cc3)CN3CCCC3CN3C(=S)NC[C@@H]3Cc3ccc(O)cc3)C[C@@H]2CC(C)C)cc1 (some centres undefined)	-4	87	i
CC(=O)/C(N=Nc1nc2c([nH]1)c(=O)n(C)c(=O)n2C)=C(\C)O	2	81	i
O=C1c2ccccc2C(=O)N1CCCc1cn(C[C@H]2CC[C@@H]([C@@H]3CC[C@H](Cn4cc(CCCN5C(=O)c6ccccc6C5=O)nn4)O3)O2)nn1	67*	96	i
COc1ccccc1CNC(=O)CN1C(=O)NC(c2ccccc2)(c2ccccc2)C1=O	15	106	i
Cc1cccc(C)c1NC(=O)CN(C)C(=O)CN1C(=O)NC(C)(C)C1=O	0	95	i
O=C(CCN1C(=O)/C(=C\c2ccccc2F)SC1=S)N1CCCCC1	-4	99	i
SMILES	Granule exo inh	ABCB6 inh 2	Myeloid diff 2
COCCNC(=O)c1ccccc1NC(=O)c1ccc(OC)c(OC)c1	0	103	+
COc1ccc(NC(=S)N2CCC(NC(=O)c3ccc(F)cc3)CC2)cc1	8	98	i
COc1ccc(CC(=O)Nc2nc(-c3ccc(F)c(F)c3)cs2)cc1	36	98	i
COc1ccccc1C(=O)Nc1c(C(=O)N2CCN(C)CC2)oc2ccccc12	5	97	i
CCOC(=O)[C@H]1[C@H]2COc3ccccc3[C@@H]2N2C(=O)CNC(=O)[C@@]12C	-12	99	+
Cc1ccccc1-c1cc2nc(Oc3ccc4c(c3)OCO4)n(C)c(=O)c2s1	-2	89	i
COc1ccc(C(CNC(=O)COc2ccc(F)cc2Cl)N2CCOCC2)cc1 (centres undefined)	-6	99	i
C[C@@H](C(=O)NCCc1c[nH]c2ccccc12)[C@@H]1C[C@@]1(C)[C@@H](NC(=O)OCc1ccccc1)c1ccccc1	1	74*	i
c1ccc(-c2cn(-c3ccccc3)c3[n+]2CCS3)cc1	-2	98	+
CCOC(=O)CC(=O)CSc1nc(-c2ccccc2)cc(-c2ccccc2)c1C#N	-3	100	+
Cc1cc(C)n2c(NCc3ccccc3)c(-c3cc4ccccc4o3)nc2n1	5	922	+
Cc1cccc(OCCC(=O)Nc2ccc(N3CCOCC3)cc2N2CCOCC2)c1	12	93	i
CCOC(=O)C1(CC2CC2)CCN(C(=O)c2ocnc2C)CC1	2	92	+
C=CCn1c(SCC(=O)Nc2ccccc2C)nc2sc(C)c(C)c2c1=O	-1	73*	i
CC1CCN(S(=O)(=O)c2cnc[nH]2)CC1	2	101	i
Oc1c(CN2CCOCC2)cc(-c2ccccc2)cc1CN1CCOCC1	2	96	i
CC(=O)Nc1cccc(N=NN2CCOCC2)c1	-5	100	i
Cc1cc(NC(=O)CSc2nnc(-c3ccncc3)n2C)n(-c2ccccc2)n1	-7	140	+
OCCn1nc(-c2ccccc2)cc1-c1ccccc1	-5	104	i
Cc1ccccc1OCC(=O)OCC(=O)NC1CCCCCC1	1	98	i
O=C(NCc1ccccc1)C(c1ccc(-c2ccccc2)cc1)N1CCN(CCN2CCOCC2)CC1 (centres undefined)	1	.	i
C#CC(=O)CC1(CN(Cc2ccccc2)C(=O)OC(C)(C)C)CCCCC1	-2	98	i
COC(=O)C1=C(C)NC(=O)/C1=C\c1cc(C)n(-c2cccc(C)c2)c1C	-5	109	i
CCN1CCN(c2cc(C)c3cc(NC(=O)c4cc(OC)cc(OC)c4)ccc3n2)CC1	11	98	i
Cc1ccc(S(=O)(=O)N2CC(O)C[C@H]2C(=O)OCC(=O)N2CCN(c3ccc(F)cc3)CC2)cc1C (some centres undefined)	0	96	i
SMILES	Granule exo inh	ABCB6 inh 2	Myeloid diff 2
COc1cc(/C=C/C(=O)O)cc(OC)c1O	3	107	+
CCCN(CC(=O)Nc1ccccc1C)C(=O)C1CCCN(C(=O)c2ccc(Cl)cc2)C1 (centres undefined)	-2	92	+
CCOC(=O)N1CCN(C(=O)COC(=O)Cc2ccc(Cl)cc2)CC1	-13	104	i
Cc1ccc(NC(=O)c2ccc(-c3nn(C)c(=O)c4ccccc34)cc2)cc1	-3	100	+
CCOc1ccc(S(=O)(=O)N2CCN(C(=O)c3cc(C4CC4)nn3-c3ccccc3)CC2)cc1	6	100	i
O=c1/c(=C/c2ccc(O)c([N+](=O)[O-])c2)sc2nc3ccccc3n12	70*	98	i
CCOc1ccccc1C1C(C#N)=C(N)Oc2n[nH]c(CC)c21 (centres undefined)	0	96	i
COc1ccccc1C(=O)NC(=S)Nc1ccc(NC(=O)c2ccco2)cc1	68*	94	i
COC1=C(Br)C(=O)c2nc(C)ccc2C1=O	98*	113	i

Assay outcomes (PubChem)
